The source of these data is PubChem BioAssay AID772 (SRMLSC, 2007).

The nature of this test: HT29 colon tumor cell growth inhibition, primary screen, imaging, high content imaging, 72 h, CellTiter-Glo (AID 772).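 As to condensed nuclei: condensed means nuclear area below control median minus 1.5 SD.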 To be noted: HCS imaging cell count, at 10 µM, stronger effect = higher value; for condensed nuclei: measured here: percent cells with condensed nuclei. A general note: Cellular ATP, detected with luciferase, serves as a proxy for viable cell number.
Where [1] appears, read: measured here: ATP CellTiter-Glo viability.

The campaign covered roughly 3,300 compounds. About 20 (0.6%) were called active.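 The calls were made as follows: active = growth inhibition above 90%, meaning viable cell count cut by more than 90% versus vehicle controls; inactive = growth inhibition below 90%.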 The full list was thinned out, with actives kept by preference.

Consider `N#CC(C(=O)NC1CCCCC1)c1nc2ccccc2nc1N1CCN(c2ccccc2F)CC1` (configuration not stated), for which the growth inhibition is -45.2% (inactive) and the condensed nuclei was found to be 1.44%. In addition, the growth inhibition under setting [1] is -45.5%.

For the compound `O=C(CCN1CCCCC1)Nc1cccc(Cl)c1`, the growth inhibition was 35% (inactive) and the condensed nuclei is 26.1%. Moreover, the growth inhibition under setting [1] was 28.1%.

With `COc1ccc2[nH]c(C)c(C(=O)CN3CCc4cc(OC)c(OC)cc4C3)c2c1`, the growth inhibition is -33.9% (inactive) and the condensed nuclei was 2.58%. For the same compound, the growth inhibition under setting [1] amounted to -14.6%.

Regarding `Cc1ccc(-c2nnc(-c3cccc(Br)c3)o2)cc1`, the growth inhibition is 20.1% (inactive) and the condensed nuclei is 0%. Further, the growth inhibition under setting [1] is -5.25%.

`Cn1cc(Cl)nc1C(O)c1ccccc1` (configuration not stated): the growth inhibition was -111% (inactive) and the condensed nuclei came to 2.87%. In addition, the growth inhibition under setting [1] was found to be -43.7%.

In the case of `CC1(C(=O)CSc2n[nH]c(-c3ccccc3Cl)n2)CCC(=O)O1` (configuration not stated), the growth inhibition is -77.2% (inactive) and the condensed nuclei was determined as 2.66%. Under setting [1], the growth inhibition is -34.5%.

For `CCOC(=O)c1[nH]c2ccc(OC)cc2c1NC(=O)CCN1CCC(C)CC1`, the growth inhibition was 7.19% (inactive) and the condensed nuclei amounted to 9.76%. Further, under setting [1], the growth inhibition is 8.59%.

For the compound `CCOc1cccc(-c2nnc3sc(-c4ccco4)nn23)c1`, the growth inhibition was -51.8% (inactive) and the condensed nuclei was found to be 2.36%. Further, under setting [1], the growth inhibition stood at -46.9%.

On to `CCOC(=O)CSc1nc(NC#N)nc(N(CC)CC)n1`, for which the growth inhibition is -10.6% (inactive) and the condensed nuclei is 2.47%. The growth inhibition under setting [1] came to -34.2%.

Take `N/C(CCN1CCCCC1)=N/O`: the growth inhibition is 20.8% (inactive) and the condensed nuclei stood at 6.52%. For the same compound, under setting [1], the growth inhibition is 13.8%.

On to `O=C1C(=O)N(CCN2CCOCC2)C(c2ccccn2)/C1=C(/O)c1ccc(F)cc1` (configuration not stated), for which the growth inhibition is -59.2% (inactive) and the condensed nuclei worked out at 3.57%. Besides, the growth inhibition under setting [1] is -29.6%.

Consider `CCCCCSc1nc(N2CCOCC2)c2c(c1C#N)CC(C)(C)OC2`, for which the growth inhibition was 69.6% (inactive) and the condensed nuclei was 29.7%. For the same compound, the growth inhibition under setting [1] was 74.9%.

`CCOC(=O)c1[nH]c2ccc(C)cc2c1N=CN(CC)CC`: the growth inhibition was 1.88% (inactive) and the condensed nuclei is 12.3%. Moreover, under setting [1], the growth inhibition was -13%.

Turning to `O=C1[C@@H]2[C@H](C(=O)N1n1cnnc1)[C@H]1C=C[C@@H]2C1`, the growth inhibition was -36.7% (inactive) and the condensed nuclei was found to be 7.85%. Also, the growth inhibition under setting [1] came to 4.74%.

For the compound `CN1CCN(c2ncnc3c2[nH]c2ccc(F)cc23)CC1`, the growth inhibition was 27.9% (inactive) and the condensed nuclei stood at 6.32%. The growth inhibition under setting [1] was 14.8%.

On to `CCN(CC)CC#CCOC(=O)C(O)(c1ccccc1)C1CCCCC1` (configuration not stated), for which the growth inhibition is 93.1% (active) and the condensed nuclei turned out to be 18.4%. The growth inhibition under setting [1] was 92.7%.

For the compound `CCOC(=O)c1c(C)n(C)c2ccc(O)c(S(=O)(=O)c3ccccc3)c12`, the growth inhibition was 0.86% (inactive) and the condensed nuclei came to 2.84%. Further, the growth inhibition under setting [1] was -12.9%.

With `O=C(CN1C(=O)c2ccccc2S1(=O)=O)NCCSCc1ccco1`, the growth inhibition was 36.4% (inactive) and the condensed nuclei worked out at 3.38%. In addition, the growth inhibition under setting [1] turned out to be 6.94%.

Consider `O=C(NCCC1=CCCCC1)c1ccc(=O)oc1`, for which the growth inhibition was 45.9% (inactive) and the condensed nuclei worked out at 21.8%. Also, the growth inhibition under setting [1] worked out at 19.6%.

Turning to `CCN(CC)CCCC1(CN)OCCc2ccccc21` (configuration not stated), the growth inhibition was -50.9% (inactive) and the condensed nuclei amounted to 1.84%. Besides, the growth inhibition under setting [1] amounted to -27.8%.

As to `CCCCC(CCC(=O)Nc1ccc(C(=O)OC)cc1)C(=O)O` (configuration not stated), the growth inhibition is 37.5% (inactive) and the condensed nuclei was 1.33%. For the same compound, under setting [1], the growth inhibition was -7.18%.

Turning to `COC(=O)C1C(=O)CC(C)(O)C(C(=O)OC)C1c1ccccc1F` (configuration not stated), the growth inhibition is 19% (inactive) and the condensed nuclei was determined as 2.72%. Further, the growth inhibition under setting [1] is -32.9%.

In the case of `CCN(CC)C(=O)CSc1nc2ccccc2c(=O)n1CC1CCCCC1`, the growth inhibition is 65.6% (inactive) and the condensed nuclei turned out to be 18.9%. Besides, under setting [1], the growth inhibition was 31.7%.

Consider `COc1cccc(OC)c1OCCN1CCN(C(=O)c2ccco2)CC1`, for which the growth inhibition was 18.1% (inactive) and the condensed nuclei is 3.57%. The growth inhibition under setting [1] is 7.71%.

For `Fc1ccc2[nH]c3c(N4CCN(Cc5ccc6c(c5)OCO6)CC4)ncnc3c2c1`, the growth inhibition is 92% (active) and the condensed nuclei was found to be 24.5%. For the same compound, the growth inhibition under setting [1] amounted to 96.7%.

Turning to `Cc1c(C(=O)O)sc(=S)n1-c1ccccc1`, the growth inhibition is 46.5% (inactive) and the condensed nuclei amounted to 3.47%. Besides, the growth inhibition under setting [1] was 9.56%.

In the case of `CC(C)N=c1cc2n(-c3ccc(Cl)cc3)c3ccccc3nc-2cc1Nc1ccc(Cl)cc1`, the growth inhibition was 39.7% (inactive) and the condensed nuclei was 30.8%. Also, the growth inhibition under setting [1] amounted to 87%.

`Cc1nc(Sc2cccn2C)c(C(F)(F)F)c(=O)[nH]1`: the growth inhibition was 26% (inactive) and the condensed nuclei is 1.74%. In addition, the growth inhibition under setting [1] stood at -42.6%.

In the case of `COc1cc2nc(N3CCN(C(=O)C4COc5ccccc5O4)CC3)nc(N)c2cc1OC` (configuration not stated), the growth inhibition is 96% (active) and the condensed nuclei turned out to be 21.8%. For the same compound, the growth inhibition under setting [1] was 83.5%.

Take `Cn1cc(Br)cc2nc(C(F)(F)F)nc1-2`: the growth inhibition is 1.5% (inactive) and the condensed nuclei came out at 22.8%. Further, the growth inhibition under setting [1] is 19.5%.

As for `CSc1nc2sc3c(c2c2nnnn12)CCCC3`, the growth inhibition is 37.7% (inactive) and the condensed nuclei turned out to be 2.53%. Further, the growth inhibition under setting [1] is 9.47%.

For `CCN(CC)C(=O)C1CCN(c2ncnc3c2cnn3-c2ccc(C)cc2C)CC1`, the growth inhibition was 63.8% (inactive) and the condensed nuclei stood at 6.87%. The growth inhibition under setting [1] worked out at 64.7%.

Consider `CC1(C)CC(=O)C2=C(C1)Oc1nc3ccccc3cc1C2C(C#N)C#N` (configuration not stated), for which the growth inhibition is 92.5% (active) and the condensed nuclei came to 0%. Besides, under setting [1], the growth inhibition worked out at 71.1%.

Consider `c1ccc2c(c1)[nH]c1c(N3CCSCC3)ncnc12`, for which the growth inhibition is 57.2% (inactive) and the condensed nuclei turned out to be 5.16%. Further, under setting [1], the growth inhibition is 14.5%.

For `C=CCn1cnc2c(c1=O)c1nc3ccccc3nc1n2-c1ccc(C)cc1`, the growth inhibition was 31.2% (inactive) and the condensed nuclei worked out at 2.48%. The growth inhibition under setting [1] was -2.67%.

`N#C/C(=N\O)c1nc(-c2ccccc2)cs1`: the growth inhibition is -131% (inactive) and the condensed nuclei was 3.16%. Also, the growth inhibition under setting [1] stood at -49.8%.

Regarding `CCOc1ccc(-c2nc(C#N)c(N3CCN(CC)CC3)o2)cc1`, the growth inhibition was 33.8% (inactive) and the condensed nuclei is 5.03%. Besides, the growth inhibition under setting [1] was -1.72%.

Take `CCOC(=O)c1c(SC)nc(SC)c2c1CCC2`: the growth inhibition is -36.8% (inactive) and the condensed nuclei worked out at 3.12%. For the same compound, under setting [1], the growth inhibition was -48%.

Take `CC12CCC(C(=O)NCCCN3CCOCC3)(OC1=O)C2(C)C` (configuration not stated): the growth inhibition is -26.1% (inactive) and the condensed nuclei was determined as 1.65%. Besides, under setting [1], the growth inhibition is -11.1%.
